Laboratory results published in PubChem BioAssay (EPA / NIEHS).
The source made the active and inactive calls. How the source made its calls: active means hit-call score of the fitted dose curve at least 0.9, where 1 is the maximum; inactive means score below 0.9.

Legend:
[1] = molecular target: Transcription factor E2F1 (Homo sapiens) (UniProt Q01094); test: ATG_E2F_CIS: Attagene CIS-FACTORIAL HepG2 Assay for human E2F Transcription Factor 1 (AID 2282935); details: HepG2 Attagene cis-reporter, E2F reporter RNA transcripts; actives raise or lower the signal
Chain of Transcription factor E2F1 (Homo sapiens) (Q01094 whole entry, looked up): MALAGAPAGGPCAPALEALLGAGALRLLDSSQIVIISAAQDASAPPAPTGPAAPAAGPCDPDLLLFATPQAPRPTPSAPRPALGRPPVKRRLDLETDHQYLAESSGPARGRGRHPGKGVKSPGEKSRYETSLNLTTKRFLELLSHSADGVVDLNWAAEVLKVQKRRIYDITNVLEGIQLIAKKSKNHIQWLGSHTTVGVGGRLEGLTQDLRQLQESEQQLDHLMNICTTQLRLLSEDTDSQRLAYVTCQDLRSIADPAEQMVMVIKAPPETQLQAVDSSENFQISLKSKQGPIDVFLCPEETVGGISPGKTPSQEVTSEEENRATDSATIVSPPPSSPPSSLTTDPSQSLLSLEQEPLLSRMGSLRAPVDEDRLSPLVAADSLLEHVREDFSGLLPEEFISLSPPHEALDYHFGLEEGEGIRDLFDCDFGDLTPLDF
Method in brief: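 Measures reporter transcript levels via RT-PCR with capillary electrophoresis detection in HepG2 cells harboring cis-regulated reporter units; 24 h post-dose; bidirectional curve fitting with DMSO as baseline.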

[2] = ATG_M_61_CIS: Attagene CIS-FACTORIAL HepG2 Assay for M61 Transcription Factor (Internal Marker) (AID 2282937); details: HepG2 Attagene CIS-FACTORIAL M61 internal marker reporter; actives raise or lower the signal
Method in brief: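 Transfect HepG2 with MRTUs; dose 24 h; isolate RNA; reverse-transcribe with DNase I treatment; PCR-amplify, FAM-label and cut with HpaI for 2 h at 37 C; resolve by CE. Bidirectional fitting against DMSO.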

[3] = ATG_EGR_CIS: Attagene CIS-FACTORIAL HepG2 Assay for human Early Growth Response 1 (EGR1) (AID 2282938); details: HepG2 Attagene CIS-FACTORIAL EGR reporter mRNA; actives raise or lower the signal
Method in brief: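 After a 24 h treatment of transiently transfected HepG2 cells, total RNA was reverse-transcribed and reporter sequences PCR-amplified, labelled and run on capillary electrophoresis. Reporters sit under cis-regulatory promoters sensing endogenous factors.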

[4] = ATG_M_19_CIS: Attagene CIS-FACTORIAL HepG2 Assay for M19 Transcription Factor (Internal Marker) (AID 2282939); details: HepG2 Attagene CIS-FACTORIAL M19 internal marker reporter; actives raise or lower the signal
Method in brief: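 Signals come from fluorescence of labelled reporter-specific PCR fragments resolved by capillary electrophoresis, following 24 h treatment of HepG2 cells transfected with cis-promoter reporter units; activity was fitted in both directions relative to DMSO.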

[5] = ATG_ERE_CIS: Attagene CIS-FACTORIAL HepG2 Assay for Estrogen Response Element (ERE) (AID 2282940); details: HepG2 ERE cis-reporter, Attagene RNA transcript; actives raise or lower the signal
Method in brief: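 Fluorescence of capillary-separated, FAM-labelled reporter cDNA fragments indicates reporter mRNA levels in HepG2 cells exposed to chemicals for 24 h. Transient transfection with cis-regulated units; data fitted in both directions against DMSO.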

[6] = molecular target: Hepatocyte nuclear factor 3-beta (Homo sapiens) (UniProt Q9Y261); test: ATG_FoxA2_CIS: Attagene CIS-FACTORIAL HepG2 Assay for human Forkhead box A2 (FOXA2) (AID 2282942); details: HepG2 cis-reporter transcription factor activity, 24 h; actives raise or lower the signal
Chain of Hepatocyte nuclear factor 3-beta (Homo sapiens) (Q9Y261 whole entry, looked up): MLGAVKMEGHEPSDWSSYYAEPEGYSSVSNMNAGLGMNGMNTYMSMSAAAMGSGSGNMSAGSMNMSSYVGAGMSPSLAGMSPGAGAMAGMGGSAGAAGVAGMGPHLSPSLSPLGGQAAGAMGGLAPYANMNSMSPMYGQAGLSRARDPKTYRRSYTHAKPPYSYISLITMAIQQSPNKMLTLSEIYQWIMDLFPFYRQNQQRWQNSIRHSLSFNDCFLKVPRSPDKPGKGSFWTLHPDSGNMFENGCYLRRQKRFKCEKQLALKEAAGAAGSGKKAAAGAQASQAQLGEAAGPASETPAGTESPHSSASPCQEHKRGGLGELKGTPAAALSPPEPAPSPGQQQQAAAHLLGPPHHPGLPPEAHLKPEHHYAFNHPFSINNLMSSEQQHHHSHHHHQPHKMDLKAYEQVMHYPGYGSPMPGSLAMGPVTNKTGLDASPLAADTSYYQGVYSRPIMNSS
Method in brief: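 24 h dosing of HepG2 bearing cis-reporter constructs; mRNA readout by RT-PCR/CE fluorescence; bidirectional fit, DMSO baseline.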

[7] = ATG_FoxO_CIS: Attagene CIS-FACTORIAL HepG2 Assay for human Forkhead box O (FoxO) (AID 2282943); details: HepG2 Attagene cis-reporter, FoxO element, mRNA; actives raise or lower the signal
Method in brief: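 HepG2 cells transiently transfected with cis-element-driven reporter units report endogenous FoxO activity. After 24 h chemical exposure, reporter mRNA quantified by RT-PCR, fluorescent labeling, HpaI digestion and capillary electrophoresis; bidirectional fit versus DMSO.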

[8] = ATG_GATA_CIS: Attagene CIS-FACTORIAL HepG2 Assay for human GATA Binding Protein (AID 2282944); details: HepG2 GATA cis-element reporter, Attagene multiplex mRNA; actives raise or lower the signal
Method in brief: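 After transfecting HepG2 cells with multiple cis-regulated reporter units, chemicals are dosed for 24 h; isolated RNA undergoes RT-PCR and fluorescent labeling before capillary electrophoresis, with activity expressed against DMSO.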

[9] = ATG_GLI_CIS: Attagene CIS-FACTORIAL HepG2 Assay for human Zinc Finger Protein GLI1 (AID 2282945); details: HepG2, Attagene cis-factorial reporter mRNA, GLI element; actives raise or lower the signal
Method in brief: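 Transiently transfected HepG2 cells report endogenous transcription factor activity via cis-element-driven reporter units. After 24 h compound exposure, reporter mRNA was measured by RT-PCR with capillary electrophoresis; bidirectional fitting against DMSO baseline.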

[10] = ATG_GRE_CIS: Attagene CIS-FACTORIAL HepG2 Assay for human Glucocorticoid Response Elements (GRE) (AID 2282947); details: HepG2 GRE cis-reporter, Attagene multiplex mRNA; actives raise or lower the signal
Method in brief: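 Endogenous transcription factor activity is read through cis-element reporter constructs transiently transfected into HepG2 cells. After 24 h treatment, labelled RT-PCR products are resolved by capillary electrophoresis; DMSO sets baseline for bidirectional curve fitting.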

[11] = ATG_ISRE_CIS: Attagene CIS-FACTORIAL HepG2 Assay for human Interferon Regulatory Factor 1 (IRF1) binding to an Interferon-Stimulated Response Element (ISRE) (AID 2282948); details: HepG2 ISRE cis-reporter (Attagene), mRNA transcription readout; actives raise or lower the signal
Method in brief: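 HepG2 cells transiently transfected with multiplexed cis-promoter reporter units; after 24 h compound exposure, reporter mRNA quantified by RT-PCR, FAM labelling, HpaI digestion and capillary electrophoresis. Bidirectional fit versus DMSO baseline.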

[12] = ATG_M_32_CIS: Attagene CIS-FACTORIAL HepG2 Assay for M32 Transcription Factor (Internal Marker) (AID 2282949); details: HepG2 Attagene cis-factorial M32 reporter, mRNA; actives raise or lower the signal;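 further: background control marker of the multiplexed CIS panel rather than a real target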
Method in brief: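 Internal background marker read-out: RT-PCR/capillary electrophoresis fluorescence of reporter transcripts from transiently transfected HepG2 cells after 24 h chemical exposure. Activity fitted bidirectionally relative to DMSO negative control.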

[13] = ATG_M_06_CIS: Attagene CIS-FACTORIAL HepG2 Assay for M06 Transcription Factor (Internal Marker) (AID 2282950); details: HepG2 Attagene CIS-FACTORIAL M06 internal marker reporter; actives raise or lower the signal
Method in brief: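 HepG2 liver cells, 24 h exposure. Reporter transcripts from transfected cis-element constructs quantified by RT-PCR/capillary electrophoresis fluorescence. Bidirectional curve fit against DMSO.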

[14] = molecular target: Hypoxia-inducible factor 1-alpha (Homo sapiens) (UniProt Q16665); test: ATG_HIF1a_CIS: Attagene CIS-FACTORIAL HepG2 Assay for human Hypoxia Inducible Factor 1 (HIF1A) (AID 2282951); details: HepG2 Attagene cis-factorial HIF1a reporter transcription; actives raise or lower the signal
Chain of Hypoxia-inducible factor 1-alpha (Homo sapiens) (Q16665 whole entry, looked up): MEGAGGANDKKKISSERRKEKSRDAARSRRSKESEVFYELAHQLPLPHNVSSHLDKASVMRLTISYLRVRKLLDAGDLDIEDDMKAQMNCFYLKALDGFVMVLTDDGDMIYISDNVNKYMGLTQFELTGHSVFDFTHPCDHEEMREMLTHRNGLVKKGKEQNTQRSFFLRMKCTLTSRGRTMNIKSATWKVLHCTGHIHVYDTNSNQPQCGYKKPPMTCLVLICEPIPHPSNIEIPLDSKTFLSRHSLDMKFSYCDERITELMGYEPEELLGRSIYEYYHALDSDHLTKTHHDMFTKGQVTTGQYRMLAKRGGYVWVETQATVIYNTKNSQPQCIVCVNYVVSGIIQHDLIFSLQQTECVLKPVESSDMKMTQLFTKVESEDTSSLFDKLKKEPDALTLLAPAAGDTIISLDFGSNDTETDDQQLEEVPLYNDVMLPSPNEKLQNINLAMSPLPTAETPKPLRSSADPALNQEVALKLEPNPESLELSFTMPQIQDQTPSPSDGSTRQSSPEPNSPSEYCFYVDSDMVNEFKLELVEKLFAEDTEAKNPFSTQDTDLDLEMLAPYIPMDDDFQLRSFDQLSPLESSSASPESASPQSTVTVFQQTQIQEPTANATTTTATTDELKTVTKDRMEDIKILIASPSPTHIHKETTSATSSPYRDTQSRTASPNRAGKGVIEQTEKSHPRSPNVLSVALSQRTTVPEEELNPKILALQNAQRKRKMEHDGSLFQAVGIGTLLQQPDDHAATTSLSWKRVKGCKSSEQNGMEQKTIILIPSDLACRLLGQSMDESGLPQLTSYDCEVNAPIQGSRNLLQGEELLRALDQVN
Method in brief: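 After 24 h chemical exposure of reporter-transfected HepG2 cells, reporter cDNA was PCR-amplified, labelled by 6-FAM primer extension (2 min 95 C, 20 s 68 C, 10 min 72 C), HpaI-cut (2 h, 37 C) and analysed by CE.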

[15] = molecular target: Hepatocyte nuclear factor 6 (Homo sapiens) (UniProt Q9UBC0); test: ATG_HNF6_CIS: Attagene CIS-FACTORIAL HepG2 Assay for human Hepatocyte Nuclear Factor 6 (HNF6) (AID 2282952); details: HepG2 Attagene cis-factorial HNF6 reporter transcription; actives raise or lower the signal
Chain of Hepatocyte nuclear factor 6 (Homo sapiens) (Q9UBC0 whole entry, looked up, the tested form may be a part): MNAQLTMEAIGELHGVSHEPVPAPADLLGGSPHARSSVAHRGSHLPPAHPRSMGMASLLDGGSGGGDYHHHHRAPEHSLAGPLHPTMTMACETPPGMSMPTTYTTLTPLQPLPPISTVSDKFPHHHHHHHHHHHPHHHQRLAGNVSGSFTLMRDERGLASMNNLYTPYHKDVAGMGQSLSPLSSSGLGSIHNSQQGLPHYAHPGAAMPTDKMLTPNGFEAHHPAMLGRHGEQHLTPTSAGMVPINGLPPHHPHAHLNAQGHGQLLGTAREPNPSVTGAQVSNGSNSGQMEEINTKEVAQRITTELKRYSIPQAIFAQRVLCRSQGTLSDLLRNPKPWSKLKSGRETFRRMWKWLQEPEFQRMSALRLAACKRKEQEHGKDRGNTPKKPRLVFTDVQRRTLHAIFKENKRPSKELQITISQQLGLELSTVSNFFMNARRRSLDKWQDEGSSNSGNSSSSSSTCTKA
Method in brief: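 Reporter mRNA induction or loss in HepG2 after 24 h exposure; transient cis-MRTU transfection; fragments quantified by capillary electrophoresis; bidirectional analysis, DMSO as negative control.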

[16] = ATG_MRE_CIS: Attagene CIS-FACTORIAL HepG2 Assay for human Metal Responsive Element (MRE) (AID 2282954); details: HepG2 MRE cis-reporter transcription, Attagene multiplex; actives raise or lower the signal
Method in brief: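 Fluorescent reporter fragments separated by capillary electrophoresis give mRNA induction for the MRE unit after 24 h treatment of transfected HepG2 cells. Endogenous transcription-factor activity is read; DMSO serves as negative control and baseline.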

[17] = ATG_Ets_CIS: Attagene CIS-FACTORIAL HepG2 Assay for human Erythroblast Transformation Specific (ETS) (AID 2282941); details: HepG2 ETS cis-reporter transcription, actives raise or lower the signal
Method in brief: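 HepG2 cells transiently transfected with cis-promoter reporter transcription units were dosed for 24 h; reporter mRNA was measured by RT-PCR, 6-FAM primer extension, HpaI digestion and capillary electrophoresis, with bidirectional fitting against DMSO baseline.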

[18] = molecular target: Heat shock factor protein 1 (Homo sapiens) (UniProt Q00613); test: ATG_HSE_CIS: Attagene CIS-FACTORIAL HepG2 Assay for human Heat Shock Transcription Factor 1 (HSE) (AID 2282953); details: HepG2 HSE cis-reporter, Attagene RNA transcription; actives raise or lower the signal
Chain of Heat shock factor protein 1 (Homo sapiens) (Q00613 whole entry, looked up, the tested form may be a part): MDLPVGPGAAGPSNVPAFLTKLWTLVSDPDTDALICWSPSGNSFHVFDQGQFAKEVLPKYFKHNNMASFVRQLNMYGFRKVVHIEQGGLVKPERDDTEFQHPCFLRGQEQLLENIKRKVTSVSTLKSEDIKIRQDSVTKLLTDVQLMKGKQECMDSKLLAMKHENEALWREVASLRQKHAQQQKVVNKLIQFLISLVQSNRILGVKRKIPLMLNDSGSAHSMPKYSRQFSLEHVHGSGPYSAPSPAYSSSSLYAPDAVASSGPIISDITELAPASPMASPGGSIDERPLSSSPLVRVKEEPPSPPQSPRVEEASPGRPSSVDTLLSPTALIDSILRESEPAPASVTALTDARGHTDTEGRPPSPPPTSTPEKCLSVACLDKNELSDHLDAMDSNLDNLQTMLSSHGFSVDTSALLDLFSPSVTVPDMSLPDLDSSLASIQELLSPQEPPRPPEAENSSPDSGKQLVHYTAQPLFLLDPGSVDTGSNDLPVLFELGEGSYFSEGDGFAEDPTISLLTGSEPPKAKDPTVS
Method in brief: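 Endogenous transcription factor activity captured via cis-promoter reporter units transfected into HepG2; treatment lasted 24 h. Fluorescence intensity of reporter fragments analysed with bidirectional curve fitting, DMSO baseline.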

[19] = molecular target: Bile acid receptor (Homo sapiens) (UniProt Q96RI1); test: ATG_IR1_CIS: Attagene CIS-FACTORIAL HepG2 Assay for human Nuclear Receptor Subfamily 1 Group H Member 4 (NR1H4), IR1 submotif (AID 2282946); details: IR1 reporter transcription, actives raise or lower the signal
Chain of Bile acid receptor (Homo sapiens) (Q96RI1 whole entry, looked up): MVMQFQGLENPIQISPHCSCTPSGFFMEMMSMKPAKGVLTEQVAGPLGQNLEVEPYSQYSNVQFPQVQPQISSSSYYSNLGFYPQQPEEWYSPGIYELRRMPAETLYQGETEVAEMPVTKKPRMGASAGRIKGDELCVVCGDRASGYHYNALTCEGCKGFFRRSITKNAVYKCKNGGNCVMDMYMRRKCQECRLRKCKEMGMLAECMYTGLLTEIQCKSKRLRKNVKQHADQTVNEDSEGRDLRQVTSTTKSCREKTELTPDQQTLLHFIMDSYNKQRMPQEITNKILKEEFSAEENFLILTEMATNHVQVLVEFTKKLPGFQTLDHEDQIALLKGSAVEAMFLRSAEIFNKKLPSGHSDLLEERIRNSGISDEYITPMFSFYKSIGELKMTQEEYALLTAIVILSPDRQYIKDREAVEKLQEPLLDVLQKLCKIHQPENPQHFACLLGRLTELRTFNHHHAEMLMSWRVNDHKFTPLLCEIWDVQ
Method in brief: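 HepG2 cells transiently transfected with multiple cis-promoter-driven reporter units to measure endogenous transcription factor activity; 24 h exposure. Reporter mRNA read by RT-PCR, FAM labelling, HpaI digestion and capillary electrophoresis. Bidirectional fit versus DMSO.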

| SMILES | outcome [1] | outcome [2] | outcome [3] | outcome [4] | outcome [5] | outcome [6] | outcome [7] | outcome [8] | outcome [9] | outcome [10] | outcome [11] | outcome [12] | outcome [13] | outcome [14] | outcome [15] | outcome [16] | outcome [17] | outcome [18] | outcome [19] | AC50 [5] |
| --- | --- | --- | --- | --- | --- | --- | --- | --- | --- | --- | --- | --- | --- | --- | --- | --- | --- | --- | --- | --- |
| CNCc1cc(F)ccc1Oc1ccc(Cl)c(Cl)c1 | inactive | inactive | inactive | inactive | inactive | inactive | inactive | inactive | inactive | inactive | inactive | inactive | inactive | inactive | inactive | inactive |  |  |  |  |
| O=C(OCCCCCOC(=O)c1ccccc1)c1ccccc1 | inactive | inactive | inactive | inactive | inactive | inactive |  | inactive | inactive | inactive | inactive | inactive | inactive |  | inactive | inactive | inactive | inactive |  |  |
| COCCOC[C@H](CC1(C(=O)NC2CCC(C(=O)O)CC2)CCCC1)C(=O)Oc1ccc2c(c1)CCC2 (some centres undefined) | inactive | inactive | inactive | inactive | inactive | inactive |  | inactive | inactive | inactive | inactive | inactive | inactive | inactive | inactive | inactive | inactive | inactive |  |  |
| CCCCCCOCCO | inactive | inactive | inactive | inactive | inactive | inactive | inactive | inactive | inactive | inactive | inactive | inactive | inactive |  | inactive | inactive | inactive |  |  |  |
| Nc1nc(N)c2nc(CNc3ccc(C(=O)N[C@@H](CCC(=O)O)C(=O)O)cc3)cnc2n1 | inactive | inactive | inactive | inactive | inactive | inactive | inactive | inactive | inactive | inactive | inactive | inactive | inactive |  | inactive | inactive |  |  | inactive |  |
| OC[C@@H](O)[C@@H](O)[C@H](O)[C@H](O)CO | inactive | inactive | inactive | inactive | inactive | inactive | inactive | inactive | inactive |  | inactive | inactive | inactive |  | inactive | inactive |  | inactive |  |  |
| O=[N+]([O-])C(CO)(CO)CO | inactive | inactive | inactive | inactive | inactive | inactive |  | inactive | inactive |  | inactive | inactive | inactive |  | inactive | inactive | inactive |  |  |  |
| C1CCC(SSC2CCCCC2)CC1 | inactive | inactive | inactive | inactive |  | inactive |  | inactive | inactive | inactive | inactive | inactive | inactive |  | inactive | inactive |  |  |  | 56.7 µM (active) |
